Screening data deposited in PubChem BioAssay by National Center for Advancing Translational Sciences (NCATS).
VACV Venus inh: qHTS for Stage-Specific Inhibitors of Vaccinia Orthopoxvirus: Venus Reporter Primary qHTS | Potency, µM (titrated, usually from 36.5 µM), hits mostly inhibitors | Vaccinia virus Venus reporter expression, fluorescence | AID 720580, 2013 | 330,000 compounds, 0.46% hits; calls by dose curve; tested in A549 cells; also: nearly all actives have a fitted effect of over 30% in size
MARV entry inh: qHTS for inhibitors of binding or entry into cells for Marburg Virus | Potency, µM (series often up to 37.8 µM), hits mostly inhibitors | 300,000 compounds, 1.8% hits | AID 540276, 2011 | Marburg virus pseudotyped entry inhibition, cell reporter; calls by dose curve; tested in HEK293 cells
HCV inh: qHTS Assay for Inhibitors of Hepatitis C Virus (HCV); Huh7.5.1 HCVcc-Cre infection, luciferase reporter, 44 h; Potency, µM (highest dose often 41.8 µM), hits mostly inhibitors; 340,000 compounds, 3.4% hits; active = well fitted inhibition curve with a large enough effect; inconclusive = small, poorly fitted or top-dose-only effect, or another doubt; inactive = no such curve, though single readings can be large or run the other way
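Reporter virus HCVcc-Cre (~0.5 moi) infects cells exposed to compound; seeding density 1,000 cells/well with 4 h settling beforehand. Luminescence, 15 sec read, taken 44 h post-infection following a 15 min RT substrate incubation.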
Vaccinia mCherry: qHTS for Stage-Specific Inhibitors of Vaccinia Orthopoxvirus: mCherry Reporter Primary qHTS; Vaccinia virus mCherry reporter infection, fluorescence; Potency, µM (series often up to 36.5 µM), usual class: inhibitors; 310,000 compounds, 0.63% hits; calls by dose curve; tested in A549 cells; also: nearly all actives have a fitted effect of over 35% in size
HCMV antiviral: qHTS Assay for inhibitors of the human cytomegalovirus (HCMV). HFF cells, HCMV-luciferase reporter, 72 h; hits give low values. activity change, negative = inhibition, % at 57.5 µM. 410,000 compounds, 4.5% hits. AID 1259415, 2018; in the data active = activity change below about -60%; inconclusive = no clear call, values can overlap the other calls; inactive = above about -39%
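Luciferase read-out from HCMV-luciferase-infected HFFs (MOI 1 PFU/cell) 72 h post infection at 37C; compounds added after 16 h cell attachment; activity normalized between buffer-only basal and Salinomycin (10uM) inhibitor controls.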
Lassa entry inh: qHTS for Inhibitors of binding or entry into cells for Lassa Virus; Lassa virus pseudotype entry inhibition, cell reporter; Potency, µM (doses to about 37.9 µM), hits mostly inhibitors; 300,000 compounds, 1.2% hits; AID 540256, 2011; calls by dose curve; tested in HEK293 cells; also: nearly all actives have a fitted effect of over 50% in size
Large screens that a line does not name were inactive; ! = not active in a repeat. The list is not random: actives were taken first. Their share in the collection is about 7.8%.

O=C(Nc1nonc1-c1ccc(Br)cc1)c1ccco1	none (no result: HCV inh)
Cc1c(C(=O)Nc2cccc(C(F)(F)F)c2)oc2ccc(S(=O)(=O)N(C)C3CCCCC3)cc12	Lassa entry inh inconclusive (no result: MARV entry inh, HCV inh)
O=C(c1ccc2c(c1)CCN2S(=O)(=O)c1ccc(Cl)cc1)N1CCN(c2ccccc2)CC1	none (no result: HCV inh)
CCc1ccc(C=C2SC(=S)N(CCCC(=O)Nc3ccc(C(=O)O)cc3)C2=O)cc1	HCMV antiviral inconclusive (no result: MARV entry inh, HCV inh, Lassa entry inh)
CC(C)NC(=O)c1ccc(-n2c(=S)[nH]c3ccccc3c2=O)cc1	HCMV antiviral -84 (no result: VACV Venus inh, MARV entry inh, HCV inh, Vaccinia mCherry, Lassa entry inh)
O=C1N/C(=N/O)S/C1=C/c1cccc([N+](=O)[O-])c1	none
O=C(CNC(=O)c1ccc2c(c1)OCO2)N/N=C/c1cc(Br)ccc1O	VACV Venus inh inconclusive, MARV entry inh 11µM, HCV inh inconclusive, Vaccinia mCherry 1.6µM, Lassa entry inh inconclusive
CCn1c(=S)sc2c(=O)n(-c3ccccc3)c(SC)nc21	HCV inh inconclusive, HCMV antiviral -61 (no result: VACV Venus inh, Vaccinia mCherry)
COc1ccccc1-c1c(C)nn2c(N3CCOCC3)cc(C)nc12	HCV inh inconclusive (no result: VACV Venus inh, MARV entry inh, Vaccinia mCherry, Lassa entry inh)
COC(=O)Nc1ccc2ccc3c(NC(=O)OC)ccc4ccc1c2c43	HCV inh 13µM
CC(=O)N(CCC(c1ccco1)C(C)C)Cc1ccc(Cl)cc1 (stereo not given)	Lassa entry inh 10µM
CCc1ccc(OCC(=O)Nc2c(C(=O)c3ccc(Br)cc3)oc3ccccc23)cc1	none (no result: HCV inh)
CC(=O)Nc1nc(-c2ccc3c(c2)CCO3)cs1	HCMV antiviral -76 (no result: VACV Venus inh, MARV entry inh, Vaccinia mCherry, Lassa entry inh)
COc1ccc(OCC(=O)O/N=C(\N)c2ccc(OC)cc2)cc1	MARV entry inh inconclusive, HCV inh inconclusive, Lassa entry inh inconclusive
Cc1cc(C)cc(NC(=O)COc2cccc3c(=O)n(C)ccc23)c1	none (no result: MARV entry inh, HCV inh)
O=C(NCc1ccccn1)c1ccccc1OCc1ccc(F)cc1	none
CCOC(=O)c1cnc2c(OC)cccc2c1N1CC(C)CC(C)C1 (stereo not given)	HCV inh 13µM, HCMV antiviral inconclusive (no result: VACV Venus inh, MARV entry inh, Vaccinia mCherry, Lassa entry inh)
CC(=O)c1cc(C(=O)N2CCc3c([nH]c4ccccc34)C2CC(C)C)[nH]n1 (stereo not given)	MARV entry inh inconclusive, Lassa entry inh inconclusive
CCC(C)(C)NC(=O)C(c1ccc(F)cc1)N(Cc1ccccc1)C(=O)c1cnccn1 (stereo not given)	HCV inh 1.4µM, HCMV antiviral inconclusive
COc1cc(/C=N/NC(=O)CCc2ccccc2)ccc1O	MARV entry inh inconclusive, Lassa entry inh 2.8µM
CCC(CO)Oc1cc(NCc2ccc(C(C)(C)C)cc2)c2ncn(C(C)C)c2c1 (stereo not given)	VACV Venus inh inconclusive, HCV inh 7.9µM, Vaccinia mCherry 13µM (no result: MARV entry inh, Lassa entry inh)
Cc1cc(C)c(NC(=O)Cn2c(=O)oc3cc(S(=O)(=O)N4CCCCCC4)ccc32)c(C)c1	HCMV antiviral -70 (no result: HCV inh)
CCOC(=O)c1cccc(NC(=O)C2CCN(S(=O)(=O)c3ccc4c(c3)oc(=O)n4C)CC2)c1	HCMV antiviral -103 (no result: HCV inh)
COc1ccc(-c2csc(N(CCCN(C)C)C(=O)c3cc(OC)c(OC)c(OC)c3)n2)cc1	none (no result: VACV Venus inh, MARV entry inh, Vaccinia mCherry, Lassa entry inh)
Cc1cc(CNC(=O)c2cnn(-c3nccc(-c4ccc5c(c4)OCO5)n3)c2C2CC2)on1	none (no result: MARV entry inh, HCV inh, HCMV antiviral, Lassa entry inh)
COC(=O)C1[C@H]2SC(C)(C)C(C(=O)OC)N2C(=O)N1Cc1ccccc1 (stereo not given in full)	none (no result: MARV entry inh, HCV inh, HCMV antiviral, Lassa entry inh)
CCOC(=O)c1cnc2ccccc2c1Nc1ccc2c(c1)OCCO2	HCV inh inconclusive, HCMV antiviral -70.0
O=C(c1cccnc1)C1CCCN(Cc2ccc3c(c2)CN(C(=O)c2cnccn2)CCO3)C1 (stereo not given)	none (no result: MARV entry inh, HCV inh, HCMV antiviral, Lassa entry inh)
O=[N+]([O-])c1cccc(CSC2=NCCN2S(=O)(=O)c2ccccc2)c1	HCMV antiviral -74.4 (no result: VACV Venus inh, MARV entry inh, Vaccinia mCherry, Lassa entry inh)
Cc1ccc(C(=O)c2oc3ccccc3c2NC(=O)c2cc(-c3ccccc3)on2)cc1F	none (no result: HCV inh)
